Our source for the Potency values is PubChem BioAssay AID1347416 (National Center for Advancing Translational Sciences (NCATS), 2020).

In all, about 4,100 compounds went through this assay and about 1,600 (39%) were called active. Inconclusive results (about 25%) are left out. Calls come from the whole dose curve; as a rule, active = well fitted inhibition curve with a large enough effect; inconclusive = small, poorly fitted or top-dose-only effect; inactive = no such curve, though single readings can be large or run the other way. The list shows a part of the results. Entries that show only a call come without a potency.
Potency is the fitted concentration of half-maximal effect.

This test in a line: qHTS Validation assay for Inhibitors of Plasmodium falciparum Dd2 growth in vitro. Note: nearly all actives have a fitted effect of over 70% in size. Conditions: P. falciparum Dd2 in RBCs, SYBR Green growth, 72 h; series mostly up to 28.7 µM. In a few lines:
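P. falciparum Dd2-infected red blood cells (2.5% hematocrit, 0.3% parasitemia) grown 72 h at 37 °C under 5% O2 with compounds in a titration, 29 uM to 0.5 nM final. Growth read as SYBR Green-1 fluorescence after ~16 h lysis; artesunate 300 nM as positive control.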
(qHTS replaces the single test concentration by a dilution series.)
`O=C(c1cc(C(F)(F)F)[nH]n1)N1CC[C@@H](c2ccc(F)cc2)[C@H](O)C1`: the Potency result was “inactive”.

Regarding `CCCc1c(C)[nH]c2ccccc2c1=O`, the Potency was 7.5 µM (active). In the case of `Cc1cccc(N(C)c2nc3ccccc3c3nnc(C)n23)c1`, the Potency was 1.06 µM (active). For the molecule `CC(=O)N1CCC([C@@H]2CN(C3CCN(CC(C)C)CC3)C[C@H]2CO)CC1`, the Potency entry was “inactive”. As for `Cc1ccccc1CN1C[C@@H]2C[C@@H](c3cn[nH]c3-c3ccccc3)N3CCC[C@@]23C1=O`, the Potency was 15 µM (active).

With `CCOc1ccccc1C(=O)N1CCN(c2cc(-c3ccc(OC)cc3)[nH]n2)CC1`, the Potency entry is “inactive”. Regarding `O=C(NCc1ccco1)C1CN(S(=O)(=O)c2ccccc2)CC12CCCCC2` (centres undefined), the Potency result is “inactive”.

As to `COc1cc(OC)c(C(=O)N2CCCC2)cc1OC`, the Potency result is “inactive”. Regarding `COCCO[C@H]1C(=O)N(C2CCN(C(=O)COc3ccccc3)CC2)[C@H]1c1ccncc1`, the Potency entry was “inactive”.

As to `O=C(c1ccccc1F)N1CCCC2(C1)C(=NC1CCCC1)NC(=O)N2c1cc(F)cc(F)c1` (centres undefined), the Potency result is “inactive”. Regarding `CC(=O)N1CCc2c(sc3c2c(=O)n(Cc2ccccc2)c(=O)n3CC(=O)NCC2CCCO2)C1` (centres undefined), the Potency entry is “inactive”. Regarding `COc1cc2c(cc1O)CC[n+]1cc3c(OC)c(OC)ccc3cc1-2`, the Potency is 7.5 µM (active).

As to `O=C(NCCc1c[nH]c2ccccc12)c1c(OCC2CC2)cc(=O)n2c1CCOCC2`, the Potency result was “inactive”. For `COc1cncc(-c2cc(C(=O)NCc3cccnc3)c3c(c2)N(C)CCO3)c1`, the Potency entry was “inactive”.

In the case of `COc1cc2nc(N3CCN(c4cc(C)ccc4C)CC3)nc(N)c2cc1OC`, the Potency was 6.68 µM (active). Turning to `CC(=O)NCCc1ncc(C)n1C1CCC1`, the Potency entry was “inactive”. Turning to `Cc1cccc(Cn2nnc3c(=O)[nH]c(C4CCCN(C(=O)c5ccc(C(C)(C)C)cc5)C4)nc32)c1` (centres undefined), the Potency is 2.66 µM (active). In the case of `COc1ccccc1CC(=O)NCCn1ccn2nc(-c3ccc(C)c(C)c3)cc2c1=O`, the Potency result is “inactive”. Take `CCOC(=O)c1c(C)[nH]c(C)c1S(=O)(=O)N1CCCC(C(=O)N2CCN(c3cc(C)ccc3C)CC2)C1` (centres undefined): the Potency result is “inactive”. Consider `CC1=C[C@@H](CN2CCN(c3ncccn3)CC2)[C@H](C(C)C)C[C@H]1Cc1nnc(COc2ccc(F)cc2)o1`, for which the Potency is 0.75 µM (active). The result for `CC(Oc1ccccc1)C(=O)Nc1nc(-c2ccccn2)cs1` (centres undefined) reads 8.41 µM (active); that for `COc1ccc(CNC(=O)CCc2c(C)nn(-c3ccc(N4CCOCC4)nn3)c2C)cc1`, “inactive”; that for `Cc1cn2nc(C(=O)Nc3ccc(N(C)C)cc3)cc2c(N(C)Cc2ccccc2)n1`, 15 µM (active).

In the case of `Oc1ccc(Nc2ccnc3cc(Cl)ccc23)cc1`, the Potency was 1.68 µM (active). As for `Cc1cccc(CSc2nn3c(=O)c(C)nnc3s2)c1`, the entry is “inactive”. Take `O=C1c2ccccc2C2=Nc3ccccc3SC(c3ccc(Cl)cc3)C12` (centres undefined): the Potency was 2.66 µM (active). Consider `Cn1cc(C(=O)N2CCN(c3ccccc3)CC2)c(=O)c2cc(S(=O)(=O)N3CCCC3)ccc21`, for which the Potency entry is “inactive”.

On to `CO[C@H]1C(=O)N(C2CCN(S(=O)(=O)c3cccnc3)CC2)[C@H]1c1ccncc1`, for which the Potency entry was “inactive”. For the molecule `Cc1ccc(-c2cc(C(F)(F)F)n3ncc(C(=O)N4CCCCC4c4cccnc4)c3n2)cc1` (centres undefined), the Potency was 1.88 µM (active). The result for `CCOCc1cnc(C)nc1NCC(=O)c1c(C)[nH]c2cc(C)ccc12` reads 4.22 µM (active); that for `COc1ccc(CCNc2nc3cc(OC)c(OC)cc3c3nc(-c4ccccc4)nn23)cc1OC`, 2.37 µM (active); that for `CCOc1ccc(NC(=O)c2oc3ccccc3c2NC(=O)c2cc(C)cc(C)c2)cc1`, “inactive”. For `Cc1noc(C)c1-c1cc2c(cc(C)n2CCN(C)C)c(-c2cccc(O)c2)n1`, the Potency is 17.2 µM (active).

With `Cc1cccc(Nc2cc(C)c3c(O)cccc3n2)c1C`, the Potency is 4.73 µM (active). Regarding `N=c1c2c(n(Cc3ccccc3)c3c1CCC3)CCC2`, the Potency is 4.22 µM (active). As for `COc1ccc2nc(C)cc(Nc3ccc(Cl)c(Cl)c3)c2c1`, the figure is 2.66 µM (active). Consider `Cc1ccc(-c2noc(CCC(=O)Nc3ccc(C)cn3)n2)cc1`, for which the Potency result was “inactive”.

For the molecule `O=C(NCCCN1CCCC1)c1ccc2c(c1)N(S(=O)(=O)c1ccccc1F)CC2`, the Potency was 9.44 µM (active). In the case of `CS(=O)(=O)N1CCC(C2CCN(C(=O)Cc3ccc(Cl)cc3)C2)CC1` (centres undefined), the Potency result was “inactive”. For the molecule `Cc1nc2cc(N3CCCC(C(=O)NCCN4CCCCCC4)C3)cnc2nc1C` (centres undefined), the Potency result was “inactive”. Take `Cc1cn2nc(-c3nc(C4CCCN(C(=O)Cc5ccsc5)C4)no3)cc2c(=O)[nH]1` (centres undefined): the Potency entry is “inactive”. For `CC(C(=O)N1CCc2ccccc21)N1CCc2ccccc2C1` (centres undefined), the Potency entry was “inactive”. The result for `Cc1ccccc1-c1nccn2c(C3CN(Cc4ccccc4O)C3)ncc12` reads 5.44 µM (active). As to `CCN(CC)C(=O)C[C@@H]1c2nc(NC(=O)c3cccc(F)c3)sc2C[C@@H]2[C@](C)(CO)[C@H](O)CC[C@]21C`, the Potency was 9.44 µM (active). Consider `CCOc1ccc(-c2cc3c(=O)n(CCNC(=O)c4ccccc4)ccn3n2)cc1`, for which the Potency entry is “inactive”. Regarding `COc1cc(Cl)ccc1C(=O)N1CC[C@@](C)(O)[C@@H](O)C1`, the Potency entry is “inactive”. The result for `Cc1cccc(CN2CCCN(Cc3ccncc3)C(c3ccccc3)CC(=O)NCC2)c1` (centres undefined) reads 4.22 µM (active); that for `FC(F)(F)c1cnc(N2CCCN(C(=S)Nc3ccccc3)CC2)c(Cl)c1`, 4.73 µM (active). As for `COc1ccccc1NC(=O)C1=C(C)Nc2ncnn2C1c1ccccc1C(=O)O` (centres undefined), the Potency entry is “inactive”. Turning to `CC(Oc1ccccc1)C(=O)Nc1cnc(-c2cccc(Cl)c2)nc1` (centres undefined), the Potency entry was “inactive”. As to `Cc1ccc(OCC(=O)N2CCC(c3noc(-c4ccccn4)n3)C2)cc1` (centres undefined), the Potency entry was “inactive”. As for `O=S(=O)(c1ccccc1)c1nnn2c1nc(NC1CCN(Cc3ccccc3)CC1)c1cc(Cl)ccc12`, the figure is 2.99 µM (active). For the molecule `COc1ccc2c(c1)C=C([C@@H]1C[C@H]3CN(c4ccccc4)C(=O)[C@]34CCCN14)CO2`, the Potency is 0.944 µM (active). As for `Cc1ccc(Sc2ccc(N3CCCC(C(=O)Nc4ccc(F)c(Cl)c4)C3)nn2)cc1` (centres undefined), the entry is “inactive”; as for `Cc1ccc(NC(=O)c2cc(C(=O)c3cc(Cl)ccc3O)cn(-c3ccc(C)cc3)c2=O)cc1`, 0.422 µM (active); as for `COc1ccccc1N(CC(=O)Nc1cc(C)cc(C)c1)S(C)(=O)=O`, “inactive”. With `O=c1oc2c(CN3CCOCC3)c(O)ccc2cc1-c1ccccc1`, the Potency is 9.44 µM (active). In the case of `COc1ccccc1NC(=O)N1CC(=O)Nc2sc3c(c2C1c1ccccc1)CCCC3` (centres undefined), the Potency was 15 µM (active).

With `CCCCNC(=O)c1cccc2c1CCN2S(=O)(=O)c1cccc(C)c1`, the Potency result was “inactive”. The result for `O=C(CN1CCN(C(=O)c2ccco2)CC1)Nc1cc(C(F)(F)F)ccc1Cl` reads 7.5 µM (active); that for `Cc1ccoc1C(=O)N1C[C@@H](COCC2CC2)[C@H](c2ccncc2)C1`, “inactive”; that for `CCN(CC)c1ccc(C(=O)N2CCCC(n3cc(-c4noc(C)n4)nn3)C2)cc1` (centres undefined), “inactive”. As for `COc1cccc(CN2C(=O)OC3(CCN(Cc4ccccc4OC)CC3)C2(C)c2cccnc2)c1` (centres undefined), the figure is 4.73 µM (active). Turning to `CC(C)C(=O)N1Cc2ccccc2CC2(CCCN(CC3CCCCC3)C2)C1` (centres undefined), the Potency was 0.0531 µM (active). For the molecule `COc1cc(CN2CCC3(CC2)C(=O)NCN3Cc2ccc(Cl)cc2)ccc1F`, the Potency result is “inactive”.

For `Cc1cc(Nc2cccc(Cl)c2)nc(NCc2ccccc2)n1`, the Potency is 8.41 µM (active). The result for `O=C(O)CC1(CC(=O)N2CCN3C(=O)N(Cc4ccccc4)C(=O)[C@H]3C2)CCCC1` reads “inactive”. As for `COCCOC1CCOC2(CCN(C(=O)c3ccco3)CC2)C1` (centres undefined), the entry is “inactive”; as for `CCOc1ccc(-c2cn3c(n2)sc2cc(C(=O)NCCCc4ccccc4)ccc23)cc1`, “inactive”; as for `O=C1CC(c2ccccc2)N(S(=O)(=O)c2cccc(F)c2)CCCCCN1` (centres undefined), “inactive”. As for `Cc1cc(C(=O)CN2C(=O)NC(C)(c3cccc(Br)c3)C2=O)c(C)n1Cc1ccco1` (centres undefined), the Potency is 13.3 µM (active).

On to `Cc1ccccc1C(=O)N1CCC(c2nn(-c3ccc(Cl)cc3)c(=O)[nH]2)CC1`, for which the Potency entry was “inactive”. As to `CN(CC1(C)CCOCC1)C(=O)c1ccco1`, the Potency result is “inactive”. On to `CCN1CCN(C(=O)c2ccc3c(c2)N(Cc2ccccc2F)C(=O)c2ccccc2S3=O)CC1` (centres undefined), for which the Potency was 0.842 µM (active). Regarding `Cc1cccc(CNCc2ccccc2OCC(O)CN2CCSCC2)c1` (centres undefined), the Potency was 1.5 µM (active). In the case of `O=C(c1cccc2[nH]ccc12)N1CCCC(n2cc(-c3nc(C4CC4)no3)nn2)C1` (centres undefined), the Potency entry is “inactive”. Turning to `Cc1cccc(CNC(=O)c2nnn3cc(C)[nH]c(=O)c23)c1`, the Potency result is “inactive”. As to `O=[S+]([O-])(NCC1CN(Cc2ccc(O)cc2)CC12CN(c1ccccc1)C2)c1ccccc1` (centres undefined), the Potency is 6.68 µM (active). As for `O=C(c1ccccc1OCC1CCCN(Cc2ccncc2F)C1)N1CCCC1` (centres undefined), the Potency was 10.6 µM (active).

For the molecule `COCCNC(=O)c1nc(-c2ccc([S+](C)(=O)[O-])cc2)c2ccccn12`, the Potency result is “inactive”. Consider `CCOCCCNc1nc2cc(OC)c(OC)cc2c2nc(-c3ccccc3)nn12`, for which the Potency was 0.211 µM (active).

Regarding `CN(Cc1ccccc1F)C1CCc2ccccc21` (centres undefined), the Potency result is “inactive”. Consider `Cc1c(Cl)cccc1Nc1nn2c(=O)c3ccc(C(=O)N(C)Cc4ccccc4)cc3nc2s1`, for which the Potency is 16.8 µM (active). On to `CCCN1C(=O)Cc2cc(C(=O)NCc3ccc(C)c(C)c3)ccc21`, for which the Potency entry is “inactive”. In the case of `COc1ccc(CCN(C)C(=S)Nc2cccc(C)c2)cc1OC`, the Potency was 2.11 µM (active). The result for `O=S(=O)(c1ccc(F)cc1)N1CCN(C(=S)NCCc2ccccc2)CC1` reads 5.96 µM (active). As for `COC[C@@H]1CN(C(=O)c2cccc(OC(F)(F)F)c2)C[C@H]1C(N)=O`, the entry is “inactive”; as for `COCC(=O)N[C@@H]1CN(C(=O)Cc2cccc(OC)c2)CC[C@@H]1c1nc(C)no1`, “inactive”. On to `COc1ccc(CN2C[C@H]3CN(Cc4c[nH]c5ccccc45)CCN3C2=O)cc1`, for which the Potency is 3.85 µM (active).

For `Clc1ccc(Cn2ncc3c(N4CCOCC4)ncnc32)cc1`, the Potency result is “inactive”.

On to `Cc1sc2ncnc(SC(C)C(=O)N3c4ccccc4Sc4ccccc43)c2c1C` (centres undefined), for which the Potency entry is “inactive”. As for `NNC(=O)CN1C(=O)Nc2ccc(Br)cc2C1c1ccccc1` (centres undefined), the Potency entry was “inactive”. Consider `Cc1onc(-c2ccc(Cl)cc2)c1-c1ccnn1S(=O)(=O)c1ccc(Cl)cc1`, for which the Potency is 1.88 µM (active). As for `COc1ccccc1C1CC(c2ccccc2)=NN1C(=O)c1ccccc1` (centres undefined), the Potency is 2.37 µM (active).
